The values below come from PubChem BioAssay AID720519 (National Center for Advancing Translational Sciences (NCATS), 2013).

Records with an inconclusive call do not appear. A call without a number means that no potency is given here. Activity calls are given as the source filed them. Calls come from the whole dose curve; as a rule, active = well fitted activation curve with a large enough effect; inconclusive = small, poorly fitted or top-dose-only effect; inactive = flat fitted curve, though single readings scatter.

This assay in a line: qHTS for Inhibitors of Cell Surface uPA Generation: Confirmatory Assay for Cherry-picked Compounds. The settings on record: cell surface uPA activity generation, qHTS confirmation; series mostly up to 115 µM. A digest of the protocol:
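RAW 264.7 cells at 4000/well, incubated overnight, then treated with compounds. After 24 h at 37 C, viability was read by ATPlite luminescence. An increase in signal indicates blocked uPA-dependent LF entry.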
For orientation: Quantitative high-throughput screening tests each substance at several concentrations.
Take `CC(NC(=O)C1CCC(C(=O)NC(C)c2ccccc2)CC1)c1ccccc1` (centres undefined): the Potency entry is “inactive”. To `O=C(OCC(=O)N1CCOCC1)c1c(Cl)ccc(Cl)c1Cl` belongs “inactive”; to `CN(C)c1ccc(S(=O)(=O)N2CCC(Cc3ccccc3)CC2)cn1`, “inactive”. Regarding `Cc1ccc(C)c(S(=O)(=O)Nc2ccccc2C(=O)Nc2cc(C)on2)c1`, the Potency result was “inactive”. For `COc1ccc(-c2sc3ccccc3c2C#CCO)cc1` the value was “inactive”; for `CCn1c2ccccc2c2n[nH]c(=S)nc21`, “inactive”; for `CCOCCCn1c(SCC(=O)Nc2oc(C)c3c(C)n[nH]c(=O)c23)nc2ccccc2c1=O`, “inactive”.

As to `O=C(NC1CCCC1)c1nc2c(nnn2Cc2ccccc2Cl)c(=O)[nH]1`, the Potency entry was “inactive”. To `O=C1N[C@@H](Cc2c[nH]c3ccccc23)C(=O)N[C@H]1Cc1ccccc1` belongs “inactive”; to `CC(C)N1CCc2c(sc(NC(=O)CCc3ccccc3)c2C(N)=O)C1`, “inactive”; to `Cn1c(SCC(=O)NNC(=O)c2ccc(Br)cc2)nnc1-c1cccnc1`, “inactive”. For `CCCC1=NN(C(=O)Cc2ccc(OC)cc2)C(O)(C(F)(F)F)C1` (centres undefined) the value was “inactive”. For `O=C(O)CC1(CC(=O)NCc2ccc(Cl)cc2)CCCCC1`, the Potency result was “inactive”. Regarding `CCC(C)Sc1nnc(NS(=O)(=O)Cc2ccccc2)s1` (centres undefined), the Potency result was “inactive”. For `O=C(CN1CCN(Cc2ccc(Cl)cc2)C1=O)NCc1cccs1` the value was “inactive”; for `CC(/C=C/C1(O)C(C)CC(O)CC1(C)C)OC1OC(CO)C(O)C(O)C1O` (centres undefined), “inactive”; for `CC(C)OC(=O)Nc1ccc(-c2ccc(NC(=O)OC(C)C)cc2Cl)c(Cl)c1`, “inactive”.

Consider `CCc1ccccc1N(CC(=O)N1CCCC1)S(C)(=O)=O`, for which the Potency result is “inactive”.

On to `COc1ccc(CNC(=O)C2CCC(CNS(=O)(=O)c3ccc(C)cc3)CC2)cc1` (centres undefined), for which the Potency entry is “inactive”.

Turning to `Cn1c(=O)n(CC(=O)O)c(=O)c2c1nc1n2CCCN1CCc1ccccc1`, the Potency result is “inactive”. As to `Cc1ccc2[nH]c(CN3CCN(C)C(CCO)C3)c(C)c2c1` (centres undefined), the Potency result was “inactive”.

With `COc1ccc2nc(SC(C)C(=O)NC3(C#N)CCCCC3)[nH]c2c1` (centres undefined), the Potency result was “inactive”. `O=C(Cc1n[nH]c(=O)c2ccccc12)Nc1cccc(S(=O)(=O)N2CCCCCC2)c1`: the Potency result is “inactive”. For `CCc1nc(SCC(N)=O)c2c(=O)n(C)c(=O)n(C)c2n1`, the Potency result was “inactive”. On to `Cc1ccc2sc(NNC(=O)c3ccc4c(c3)OCCO4)nc2c1C`, for which the Potency entry was “inactive”. To `Cn1cccc1Cc1nnc(SCC(=O)Nc2ccc3c(c2)OCCO3)n1-c1ccc(F)cc1` belongs “inactive”; to `Cc1ccc(C23CC4CC(CC(C(=O)NN)(C4)C2)C3)cc1`, “inactive”; to `CC1CC(C)(C)Nc2ccc(N=O)cc21` (centres undefined), “inactive”. Consider `Cc1ccc(NC(=O)CC2OC(=O)c3ccccc32)cc1S(=O)(=O)N1CCOCC1` (centres undefined), for which the Potency entry is “inactive”.

As to `CC1=NN(C(N)=S)C(=O)C1N=Nc1ccccc1C(=O)O` (centres undefined), the Potency entry is “inactive”. In the case of `O=C(Nc1ccc(NC(=O)c2ccco2)c(Cl)c1)c1ccccc1`, the Potency entry is “inactive”. With `Cc1cc(C)cc(NC(=O)COC(=O)CCn2c(C)csc2=O)c1`, the Potency entry is “inactive”. For `CC(C)C(=O)Nc1nnc(SCc2cccc(F)c2)s1` the value was “inactive”. Turning to `Cc1cc(C)nc(NC(=O)CSc2nccc(C)n2)n1`, the Potency result was “inactive”. For `Cc1ccccc1C(=O)NCC(=O)Nc1ccc(C)c(S(=O)(=O)N2CCCCCC2)c1` the value was “inactive”; for `CCN(CC)CCNC(=O)/C(=C/c1cn(CC)c2ccccc12)NC(=O)c1cc(OC)c(OC)c(OC)c1`, “inactive”. For `COc1ccc(CCNC(=O)COC(=O)CNS(=O)(=O)c2ccc(SC)c([N+](=O)[O-])c2)cc1`, the Potency result is “inactive”. For `OCCN(Cc1ccccc1)CC(O)COc1ccc2c(c1)OCO2` (centres undefined) the value was “inactive”.

For the molecule `CC(C)c1ccc(SCc2noc(C(=O)NCC3CCCO3)c2C(=O)O)cc1` (centres undefined), the Potency entry was “inactive”.
